Reference: ChEMBL document CHEMBL4513216, “Probing the Open Global Health Chemical Diversity Library for Multistage-Active Starting Points for Next-Generation Antimalarials” (ACS Infect Dis, 2020)
The whole screen tested about 69,000 compounds, of which about 8,600 (12%) showed an effect of 50% or more. Many of the other results were omitted from the sample, so strong results are more common in it than they were.

system: Plasmodium berghei; assay: Screen against P. berghei liver stage (PbLuc), transformed with Luciferase, at 10uM; type: functional, HepG2; conditions: tested at 10 uM

Structure (SMILES) | INHIBITION [%]
COC1CCCOC12CCN(C(=O)NCCc1cccs1)CC2 (stereo unspecified) | -142
CS(=O)(=O)NC[C@]1(O)CCN(C(=O)Cc2cccs2)C[C@H]1O | -8.12
O=C(Cc1ccon1)N1CCN(c2ccncc2Cl)CC1 | 20.9
COCC(=O)NC1(c2cccc(C(F)(F)F)c2)CCC1 | 38.7
O=C1[C@@H]2CCN(C3CCOCC3)C[C@@H]2OCCN1Cc1cccnc1 | -8.54
Cc1ccc(CN2CCCC3(COCCN(Cc4c[nH]nn4)C3)C2)s1 (stereo unspecified) | 65.6
CC1CCN(C(=O)NCC(=O)N(C)CC(F)(F)F)C1 (stereo unspecified) | 18.6
CNC(=O)[C@H]1C[C@H]2CN(C(=O)NCCc3ccccc3)C[C@@H]1O2 | 19.5
O=S(=O)(c1ccc(-c2cnco2)cc1)N1CCC2(CCCNC2)C1 (stereo unspecified) | 35.7
COc1ccccc1-c1ncc(CN2CCC3(CCN(C)C3)CC2)cn1 | 18.4
CC(=O)NCC(=O)N1Cc2cnc(CC(C)C)nc2C1 | 60.3
CN(C)c1cccc(C2CCN(C3COCC3O)CC2)n1 (stereo unspecified) | 26.7
CC(C)c1noc(CCC(=O)NC(C)c2ccccn2)n1 (stereo unspecified) | -40.96
CC(=O)N1[C@H](Cn2cncn2)C[C@@H]2CN(c3ncc(F)cn3)CC[C@@H]21 | 21.3
Cn1cc(NC(=O)N2CCN(Cc3cscn3)CC2)ccc1=O | 48.3
COc1ccccc1OCC(=O)NS(=O)(=O)c1cc(F)ccc1F | 5.14
CCc1cnc(N2CC[C@@H]3CN(C(=O)c4ccco4)CCO[C@@H]3C2)nc1 | 92.5
Cc1nc(-c2ccc(F)cc2)nc2c1CCN(C(=O)CN(C)C)CC2 | 37.9
COc1ccc(C(=O)NC2CC2)c(OC2CCN(C(C)CO)CC2)c1 (stereo unspecified) | 76.6
CCc1csc(NC(=O)Nc2c(C)n[nH]c2C)n1 | -1.79
CC(C)N1CCc2c(C#N)c(NCc3ccco3)n3cnnc3c2C1 | 37.1
COCCN1CCC(CN(CC2CCCO2)C(=O)CNC(C)=O)CC1 (stereo unspecified) | 50.2

Structure (SMILES) | INHIBITION [%]
Cc1ccnc(OC[C@@]23CCO[C@@H]2CCN(S(C)(=O)=O)C3)n1 | 57.1
Cc1ccnn1CCC(=O)N1CCN(C2CCc3ccccc3C2)CC1 (stereo unspecified) | -5.08
FC1(F)CCN(Cc2ccncc2)CC12CCN(c1cnccn1)C2 (stereo unspecified) | -13.2
O=C(NC1CC1)c1cccc(S(=O)(=O)NCCc2nc(C3CC3)no2)c1 | -86.5
CC(C)C(=O)N1Cc2ccccc2CC2(CCCN2C)C1 (stereo unspecified) | 37.5
COc1ccc(-c2nnsc2C(=O)N2CCSCC2)cc1 | 26.4
Cc1cc(C)n(CC2CN(CC(=O)Nc3ccncc3)CCO2)n1 (stereo unspecified) | 44.3
CN(Cc1nc(N)nc(N(C)C)n1)Cc1cccc2ccccc12 | -57.5
CC(=O)N1CCC2(CC1)CC(N1CCOCC1)c1ccc(C)cc12 (stereo unspecified) | -39.2
N#Cc1c(CN2CCCCC2Cn2cncn2)cn2ccccc12 (stereo unspecified) | 19.3
Cn1cc(CN2CCO[C@@H]3CN(Cc4ccoc4)C[C@@H]3C2)cn1 | -18.4
CC(C)CN1CCCC12CCN(c1nncs1)C2 (stereo unspecified) | 37.8
CCc1nc(N2CCCC(O)(CO)CC2)ncc1C (stereo unspecified) | -119
CN(C)S(=O)(=O)N1CCN(c2cc(-n3cccc3)ncn2)CC1 | 14.4
CC(=O)N1CCC2(CCCN(C(=O)c3ccc(Cl)c(C(F)(F)F)c3)C2)C1 (stereo unspecified) | 28.7
CCc1ccc(CNC(=O)N2CCN(Cc3cc(C)on3)CC2)s1 | 7.12
Cc1cn[nH]c1C1CCCN1Cc1ccc(F)c(F)c1 (stereo unspecified) | 15.5
Cc1nn(C)c(C)c1C1CCCN1CC(=O)Nc1cc(C(C)C)no1 (stereo unspecified) | -1.14
CC1CCCCN1c1nc2c(c(=O)[nH]1)CCN(Cc1ccccc1F)C2 (stereo unspecified) | 72.3
COCCN1CCC2(CC1)CC(NC(=O)C1CC1)c1ccccc1O2 (stereo unspecified) | 16.1
O=C1CC2(CCN(Cc3cccnc3)C2)CN1c1ccc2c(c1)OCO2 (stereo unspecified) | 22.9
CN(Cc1ccccc1)C(=O)CS(=O)(=O)Cc1ccc(Cl)c(Cl)c1 | -35.7

Structure (SMILES) | INHIBITION [%]
CCNC(=O)[C@@H]1C[C@H](N)CN1C(=O)CCc1ccc(C)c(C)c1 | 30.9
Cc1cc(C)c2nc(C)c(C(=O)N3CCC(N4CCCC4)CC3)cc2c1 | 31
COc1ccc(CN2CCC3(CC(=O)N(c4cccc(F)c4)C3)C2)cc1 (stereo unspecified) | 21.1
NC(=O)C1=NC2=NS(=O)(=O)c3ccccc3N2N1Cc1ccc(Br)cc1 | 1.96
CC(C)N1CCCC1c1csc(N)n1 (stereo unspecified) | 16.8
CN(CC1CCOC1)S(=O)(=O)c1cccc(C(=O)N2CCOCC2)c1 (stereo unspecified) | 1.19
CCCN1CCC2(CC1)CN(C(=O)c1cccnc1)c1ccc(F)cc12 | 26.7
CC(C)C1CN(c2cccc(C#N)n2)CCCN1CC1CC1 (stereo unspecified) | 33.9
CC(C)N1Cc2c(C(=O)N3CCOCC3)nn(C)c2C1 | 6.82
Cn1cncc1CN1CCc2nc3sccc3c(=O)n2CC1 | -9.08
COc1ccc(CC2(CO)CCN(c3cc(C#N)ccn3)CC2)cc1 | 1.74
CCCc1cc(C(=O)N2C[C@H]3CCC[C@@]3(CO)C2)[nH]n1 | 21.9
COc1ccc(CN2CCCCC2Cn2nc(C)nc2C)cc1F (stereo unspecified) | -37.7
Cc1[nH]ncc1CCCNC(=O)N1CCOC(C)C1 (stereo unspecified) | -1.95
COc1ccccc1C1(NCc2c(C)nc3c(C)cccn23)CCCC1 | 49
CCc1n[nH]c(C2CN(C(=O)Cc3cccs3)CCO2)n1 (stereo unspecified) | -33.7
COc1cccc(C=CCCN2CCC(C(=O)N3CCCC3)CC2)c1 | -16.1
CCc1ncnc2c1CCN(C(=O)c1ccncc1F)CC2 | -49.3
COc1ccc(CN2C[C@H]3C[C@H](CN(C)C)O[C@H]3C2)cc1 | 28.4
O=C(O)c1c(-c2cncnc2)ncc2c1CCN(Cc1ccco1)C2 | -27.1
CC(C)NC(=O)C1c2c(ncn2C(C)C)CCN1Cc1ccccc1 (stereo unspecified) | 8.67
O=C(Nc1cnccn1)[C@@H]1CCO[C@@H]2CCN(Cc3ccsc3)C[C@@H]21 | 12.4

Structure (SMILES) | INHIBITION [%]
COCC(=O)N1C[C@H]2CCC[C@@]2(COC)C1 | 85.2
O=C(c1ccoc1)N1CCn2cnc(COCC3CC3)c2C1 | 56.7
CC(=O)NCCc1ccc(S(=O)(=O)N(C)C(C)CC(C)C)s1 (stereo unspecified) | 68.2
NC(=O)NC(CC(=O)N1CCc2sccc2C1)c1ccccc1F (stereo unspecified) | 3.3
COc1ccc(CN2CCc3nc4ccsc4c(=O)n3CC2)c(C)c1C | 92.9
CN1CCN(c2ccc(F)cc2NC(=O)NCC[S+](C)[O-])CC1 (stereo unspecified) | -33
CCCc1nc2c(c(C)c(C)n2Cc2ccccn2)c(N)c1CC | 68.1
CC(C)N(C)Cc1cncc2c1CCN(CC(=O)N(C)C)C2 | 12.2
COc1ccc(S(=O)(=O)N[C@H]2CN(C(C)=O)C[C@@H]2C(C)C)cc1F | 17.7
O=C(CN1CCCC1Cn1cncn1)NCCc1c(F)cccc1F (stereo unspecified) | 57.2
CC(=O)N(C)C1CCC2(CC1)CNC(=O)c1cc(C)ccc1O2 (stereo unspecified) | -20.2
CCC[C@H]1CN(CCS(C)(=O)=O)C[C@@H]1NC(=O)c1ccccn1 | 26.6
CCCN1CCC(NCc2cccc(CN3CCOC(C)C3)c2)CC1 (stereo unspecified) | 21.1
Cc1noc([C@@H]2C[C@H]3OCC[C@H]3N(Cc3ccoc3)C2)n1 | 15.9
Nc1no[n+]([O-])c1C(=O)NCc1cccnc1 | 42.8
CCn1cc(-c2cc(-c3ccn(C)c3)nc(N)c2C#N)cc1C#N | 81.1
COc1ccc(-c2nc(CCNC(=O)NCC3CCOC3)co2)cc1 (stereo unspecified) | 1.04
c1c[nH]c(-c2cn(CCSc3cnn[nH]3)nn2)n1 | 33.2
CCn1nnc2c1C(COCC(=O)N(C)C)CN(Cc1ccco1)C2 (stereo unspecified) | -3.26
CN1CCOC(C(=O)Nc2ccc3c(c2)nc(C2CC2)n3C)C1 (stereo unspecified) | 60.8
CCCc1cc(C(=O)NCCC2=CCCCC2)[nH]n1 | -73.5
CC(NC1(CNC(=O)NC2CC2)CCOCC1)c1ccccc1 (stereo unspecified) | 43.1

Structure (SMILES) | INHIBITION [%]
CCOc1cccc(CNCc2ccc(NC(=O)NC(C)C)cc2)c1 | -18
CC(=O)NCC(=O)N1CCOC(c2cccc(N)n2)C1 (stereo unspecified) | -24.4
COc1ncnc2c1CCN(C(=O)NCc1cccc(F)c1)CC2 | 17.2
CCc1ccc(C2CCCCCN2C(=O)CNC(=O)NC2CC2)o1 (stereo unspecified) | 68
CC(=O)N(Cc1ncc(C)o1)C1CCN(Cc2nccn2C)C1 (stereo unspecified) | 11.45
CC(C)c1nccn1C1CCCN(C(=O)CCNS(C)(=O)=O)C1 (stereo unspecified) | 36.1
CNC(=O)c1cccc(CN2CCN(C3=NCC(C)(C)S3)CC2)c1 | 28.7
CC(C)C(NC(=O)NCCNc1ccccn1)c1cccs1 (stereo unspecified) | 50.4
CC(C)Sc1ccc(C(C)Nc2nc3c(cnn3C)c(=O)[nH]2)cc1 (stereo unspecified) | 76.8
N#Cc1ccc(CNc2cccc(C(=O)N3CCOCC3)c2)cc1 | 24.2
Cc1ccc(S(=O)(=O)N2CC[C@@H](O)C2)c(F)c1 | 2.25
CCCNC(=O)C1CCCN(Cc2csc(C(C)(C)C)n2)C1 (stereo unspecified) | -62.8
O=c1cccnn1CC1CN(CC2CCCC2)Cc2nccn2C1 (stereo unspecified) | -23.1
CC(C)(C)c1csc(CN2CCN(S(=O)(=O)c3cccnc3)CC2)n1 | 29
COc1nccnc1N1C[C@H]2CC[C@@H](C1)N(CC=C(C)C)C2=O | 6.83
CCCC(=O)NC1CCc2c(ccc(=O)n2Cc2csc(C)n2)C1 (stereo unspecified) | 17.6
CC(O)CN1CCN(C(=O)c2cc3ccccc3n2C)CC1 (stereo unspecified) | 66.8
O=C1[C@@H]2CN(Cc3cc4ccccc4o3)C[C@]2(C(=O)O)CN1CC1CC1 | 79.8
